# Data as given in PubChem BioAssay AID1508600 (Functional Genomics Laboratory (NCATS/FGL), 2020).
# Hit rate of the full screen: of about 53,000 sequences, about 3,700 (7%) were called active.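 The calls were made as follows: active = gene knockdowns whose robust z-score for IL-1 alpha signal is at least 2 or at most -2, so actives lie on both sides; inactive = the rest.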 Many of the other results were omitted from the sample, so actives are more common in it than they were.
# Assay: Components of the Cytosolic LPS Sensing Pathway: Gene Identification via Genome-wide siRNA Screen;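 also: robust z of the log signal after scaling to non-targeting control siRNA wells of the plate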
# Conditions: RAW264.7 macrophages, IL-1a HTRF, actives lie on both sides, screened at 100 nM (by protocol), cells primed 5 h with Pam3CSK4 first
# Procedure, shortened: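 RAW264.7 mouse macrophages reverse-transfected with single siRNAs (100 nM final) for 48h, primed with Pam3CSK4 for 5 hours, then transfected with LipidA for 24 hour. Supernatant IL-1a read by HTRF; values normalized to negative-control median, log-transformed robust z-scores.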
row,Sequence,z-score
1,GGGAUGGAGAAUCAAGAUATT against Tmem117,-1.9 (inactive)
2,GGAGAGAGAGAAGAAGGAUTT against Zmat2,-1.47 (inactive)
3,GGAGUACAUGACCACAGAUTT against Lncpint,-2.06 (active)
4,GGCUGUGGUGCUCAAUAAGTT against Clstn2,-1.29 (inactive)
5,GGCAUUUUCGUAUAGUUACTT against B3gnt9,0.81 (inactive)
6,GGAAUCCUCGGCAGAUAAATT against Rpl24,2.31 (active)
7,GCCAGAAAAGUACCACCAGTT against Slc35f4,-1.15 (inactive)
8,GCAGUAAGCUUUUGCUAAATT against Zfp334,1.26 (inactive)
9,GGUCUCCCUUCAGUAUGAGTT against Cela3b,-0.602 (inactive)
10,UCUUUGGCAACACUACCAUTT against Olfr1386,0.366 (inactive)
11,GGAAGAUGGCAAUAAUAACTT against Borcs7,-2.26 (active)
12,GCUUUUAGAAUAAAGCUGATT against Fgl2,0.75 (inactive)
13,GGUUCUGGAGAACAGAGUCTT against 4930483J18Rik,-0.44 (inactive)
14,GGGUUUGAGUGCUGUGAAGTT against Ap4s1,-2.66 (active)
15,GCACUUCGAAGAAAUAAAATT against Ahsa2,0.396 (inactive)
16,GGCCACAGAUCUUCUGGUGTT against Calml4,1.08 (inactive)
17,CCGUGACAGUCAUGUUGAUTT against Amt,0.235 (inactive)
18,GCUAAGAUUCCUUCCAGUATT against Adm2,0.98 (inactive)
19,GCUCCAGCUCUGCUUUAAGTT against 4931440P22Rik,1.28 (inactive)
20,GGCCUAGUUCCAGUUAUGCTT against Olfr1093,-1.41 (inactive)
21,GCGGUUCUAAGGAUACCGATT against Txndc17,2.52 (active)
22,GGUUAUCCAGAGAGUGCAUTT against Arl4d,1.01 (inactive)
23,GGCUGGUUUAUUUGUGGACTT against Cemip2,0.574 (inactive)
24,GGAGGCUUAUCCUAAAAAGTT against 6330444E15Rik,-1.02 (inactive)
25,GCGUAGCUGUAGUGAACCATT against Erh,1.78 (inactive)
26,CCAGGACAAUAACUCUGAGTT against Aatk,-1.28 (inactive)
27,CCCUCUUAGUAACUGGCUCTT against Cdhr4,-0.0846 (inactive)
28,GGAGAUGAAGCUCUGGAUATT against Spock2,0.132 (inactive)
29,GGAGAGCUCUAUGGAUCGATT against Fgf16,0.784 (inactive)
30,UCCUCCUGUCUUACGUACGTT against Prlhr,2.05 (active)
